From PubChem BioAssay (Tox21) come the findings set out here.

Assay [1] can be described thus: qHTS assay to identify small molecule antagonists of the estrogen related receptor (ERR) signaling pathway from Tox21 library - cell viability counter screen (AID 1224834). Further: nearly all actives have a fitted effect of over 30% in size. In outline: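 Counter screen run in ERR cells (2,000 cells/well): cells pre-incubated 6 h, then treated with compounds for 17.5 h at 37 C. Fluorescence was read 30 min after CellTiter-Fluor addition.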
(In qHTS, concentration-response curves come from the screen itself.)

The nature of assay [2]: qHTS assay to identify small molecule agonists of the constitutive androstane receptor (CAR) signaling pathway - cell viability counter screen (AID 1224836). Further: series mostly up to about 92 µM; nearly all actives have a fitted effect of over 45% in size. In outline: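 HepG2-CYP2B6-hCAR, 2500 cells/well, 4 h pre-incubation; cpd 15 conc + PK11195 0.75 uM final; 23 h, 37 C/5% CO2; CellTiter-Fluor, fluorescence.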
A short description of assay [3]: qHTS assay to identify small molecule antagonists of the constitutive androstane receptor (CAR) signaling pathway - cell viability counter screen (AID 1224837). Further: series mostly up to about 92 µM; nearly all actives have a fitted effect of over 45% in size. In outline:
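CITCO at 50 nM final was added alongside compounds (15 concentrations) to double-stable hCAR/CYP2B6-2.2kb HepG2 cells. Following 23 hr at 37 C, cell viability was quantified by CellTiter-Fluor fluorescence intensity.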

Assay [4] has as its target Nuclear receptor subfamily 1 group I member 3 (Homo sapiens) (UniProt Q14994). Briefly: qHTS assay to identify small molecule antagonists of the constitutive androstane receptor (CAR) signaling pathway (AID 1224838). Further: nearly all actives have a fitted effect of over 40% in size. Further: potency means the concentration at half of the fitted maximal effect. In short, it runs like this: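 Inhibition of CITCO-driven (50 nM final) CYP2B6 reporter expression is measured in HepG2 cells stably carrying hCAR. Fifteen compound concentrations are applied for 24 h at 37 C, followed by luciferase luminescence.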

The target is the same in assay [5]. Put plainly: qHTS assay to identify small molecule agonists of the constitutive androstane receptor (CAR) signaling pathway (AID 1224839). Further: series mostly up to about 92 µM; nearly all actives have a fitted effect of over 15% in size. In outline:
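HepG2-CYP2B6-hCAR cells, 2500/well, 4 h pre-incubation; compounds 15 conc.; PK11195 0.75 uM final; 24 h, 37 C/5% CO2; ONE-Glo luciferase read.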

Assay [6] in a line: qHTS assay to identify small molecule antagonists of the estrogen related receptor signaling pathway with the pleiotropic PPARgamma coactivator (PGC) from Tox21 10K library - cell viability counter screen (AID 1224840; active means well fitted cell-killing curve with a large enough effect in the repeat runs, not every such curve was filed as active; further: nearly all actives have a fitted effect of over 40% in size). In short, it runs like this:
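Readout: fluorescence intensity from CellTiter-Fluor after 30 min at 37 C/5% CO2. Preceded by 17.5 h treatment of PGC/ERR cells with DMSO-dissolved compounds, added 6 h post-seeding.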

Assay [7] addresses Luciferin 4-monooxygenase (Photinus pyralis) (UniProt P08659). Put plainly: qHTS assay to identify small molecule inhibitors of firefly luciferase (AID 1224835). Further: series mostly up to about 120 µM; nearly all actives have a fitted effect of over 25% in size. In short, it runs like this: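 Quantitative HTS format; KM concentrations of both substrates. Purified P. pyralis FLuc activity quantified from luminescence images.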
A short description of assay [8]: qHTS assay to identify small molecule antagonists of the estrogen related receptor signaling pathway with the pleiotropic PPARgamma coactivator (PGC) from Tox21 10K library (AID 1224841; call rule not given here; further: series mostly up to about 92 µM; actives are mostly falling curves and most rising ones were filed inactive; nearly all actives have a fitted effect of over 50% in size). In short, it runs like this: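 One-Glo luminescence, measured after half an hour at room temperature, quantified reporter output of PGC/ERR cells. These had been plated at 2,000 per well, incubated 6 h, dosed with compounds in DMSO, then kept 18 h at 37 C.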

Assay [9] in a line: qHTS assay to identify small molecule agonists of the estrogen related receptor signaling pathway with the pleiotropic PPARgamma coactivator (PGC) from Tox21 10K library (AID 1224842). Further: nearly all actives have a fitted effect of over 15% in size. In outline: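 PGC/ERR reporter cells (NTP line) were seeded 2,000 per well, rested 6 h at 37 C/5% CO2, then pin-dosed with compounds in DMSO for 18 h at 37 C; luciferase read by One-Glo luminescence after 30 min at room temperature.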

Structures are written as SMILES. Inconclusive results are not listed. Unmarked numbers belong to inactive results. Calls of active or inactive are those of the source. Unless noted, the call rests on the fitted dose curve; in most records, active means well fitted curve in the direction sought with a large enough effect in the repeat runs; inconclusive means weak or mixed curves; inactive means no such curve, though single readings can be large; an effect the other way counts as inactive or inconclusive.
On the % scale 0 is the no-effect control and ±100 the full control effect.

Nuclear receptor subfamily 1 group I member 3 (Homo sapiens), sequence (Q14994 whole entry, looked up): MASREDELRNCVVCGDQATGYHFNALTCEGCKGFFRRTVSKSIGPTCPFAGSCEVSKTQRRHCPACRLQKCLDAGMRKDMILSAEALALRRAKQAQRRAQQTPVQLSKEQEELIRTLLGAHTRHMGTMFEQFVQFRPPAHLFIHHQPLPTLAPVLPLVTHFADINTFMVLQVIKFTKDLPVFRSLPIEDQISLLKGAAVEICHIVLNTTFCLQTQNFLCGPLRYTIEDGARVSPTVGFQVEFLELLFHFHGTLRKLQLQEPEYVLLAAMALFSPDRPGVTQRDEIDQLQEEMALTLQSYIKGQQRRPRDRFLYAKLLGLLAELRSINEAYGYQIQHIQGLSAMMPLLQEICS
Luciferin 4-monooxygenase (Photinus pyralis), sequence (P08659 whole entry, looked up): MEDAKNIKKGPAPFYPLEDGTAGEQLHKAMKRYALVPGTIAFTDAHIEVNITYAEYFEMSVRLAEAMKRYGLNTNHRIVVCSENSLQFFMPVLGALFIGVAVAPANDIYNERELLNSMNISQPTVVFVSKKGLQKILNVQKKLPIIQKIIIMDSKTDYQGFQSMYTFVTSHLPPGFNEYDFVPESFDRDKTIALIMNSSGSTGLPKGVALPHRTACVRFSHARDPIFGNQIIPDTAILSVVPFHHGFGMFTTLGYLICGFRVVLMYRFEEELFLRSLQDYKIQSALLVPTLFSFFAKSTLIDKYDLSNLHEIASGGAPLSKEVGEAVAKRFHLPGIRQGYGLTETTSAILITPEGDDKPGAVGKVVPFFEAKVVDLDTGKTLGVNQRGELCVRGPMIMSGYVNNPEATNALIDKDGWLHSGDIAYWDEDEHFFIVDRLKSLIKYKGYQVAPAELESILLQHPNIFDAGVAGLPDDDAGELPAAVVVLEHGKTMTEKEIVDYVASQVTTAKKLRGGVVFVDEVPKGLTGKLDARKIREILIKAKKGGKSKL

Regarding `Fc1ccccc1-c1ccccc1`, the Potency result in assay [1], in [4] and in [5] was “inactive” in each case. The compound was called inactive in assay [2], in assay [3] and in [6].
Consider `COC(=O)CCCC(=O)O`, for which the Potency entry in [1], in [4] and in assay [5] was “inactive” in each case. In addition, the call in assay [2], in assay [3] and in [6] was inactive.
Turning to `CCOC(=O)[C@H](CCc1ccccc1)N[C@@H](C)C(=O)N1CCC[C@H]1C(=O)O`, the Potency entry in assay [1], in assay [7], in assay [8] and in assay [9] was “inactive” each time. The compound was classed as inactive in [2], in assay [3] and in [6].
Take `CN(C)N=Nc1ccccc1`: the Potency result in assay [1], in [7], in [8] and in assay [9] was “inactive” each time. In addition, the result in assay [2], in [3] and in assay [6] was inactive.
As to `CCOC(=O)Nc1ccc2c(c1)N(C(=O)CCN1CCOCC1)c1ccccc1S2`, the Potency entry in assay [1] and in [5] was “inactive” each time. In addition, the call in assay [2], in [3] and in assay [6] was inactive. Also, in assay [4], the Potency was 1.19 µM (active).
Regarding `NCCNC(=O)c1ccc(Cl)cn1`, the Potency result in assay [1], in assay [7], in assay [8] and in [9] was “inactive” in each case. Besides, the call in assay [2], in assay [3] and in assay [6] was inactive.
For `CCCc1ccc(N)cc1`, the Potency result in assay [1], in assay [4] and in assay [5] was “inactive” in each case. Besides, the outcome in [2], in assay [3] and in assay [6] was inactive.
With `CCN1CCCC(OC(=O)C(c2ccccc2)c2ccccc2)C1` (stereo unspecified), the Potency entry in [1], in assay [4] and in assay [5] was “inactive” in each case. Also, the compound was classed as inactive in [2], in [3] and in assay [6].
As for `CC1=CC(=O)CCC1`, the Potency entry in assay [1], in assay [4] and in assay [5] was “inactive” throughout. The result in [2], in assay [3] and in assay [6] was inactive.
Consider `O=C(O)c1ccccc1S`, for which the Potency result in assay [1], in [4] and in [5] was “inactive” throughout. For the same compound, the outcome in [2], in [3] and in assay [6] was inactive.
On to `CN1[C@@H]2CC[C@H]1CC(NC(=O)n1c(=O)[nH]c3ccccc31)C2` (stereo partly specified), for which the Potency entry in [1], in assay [7], in [8] and in [9] was “inactive” throughout. For the same compound, the call in assay [2], in assay [3] and in assay [6] was inactive.
Turning to `O=C1C(CCS(=O)c2ccccc2)C(=O)N(c2ccccc2)N1c1ccccc1` (stereo unspecified), the Potency entry in [1], in assay [4] and in [5] was “inactive” throughout. For the same compound, the outcome in assay [2], in assay [3] and in assay [6] was inactive.
Consider `CC(CCO)CCCC(C)(C)O` (stereo unspecified), for which the Potency entry in [1] and in [5] was “inactive” each time. Also, the call in assay [2], in assay [3] and in [6] was inactive. In [4], the Potency was 27.3 µM (active).
On to `N#CCN(CC#N)CCN(CC#N)CC#N`, for which the Potency result in assay [1], in [4] and in assay [5] was “inactive” each time. In addition, the call in assay [2], in assay [3] and in assay [6] was inactive.
For the compound `Cc1ncc(CSSCc2cnc(C)c(O)c2CO)c(CO)c1O`, the Potency result in assay [1], in assay [7], in assay [8] and in assay [9] was “inactive” in each case. Also, the compound was classed as inactive in [2], in [3] and in assay [6].
As for `C1CCCCCCCCCCC1`, the figures for the viability change, negative = cytotoxic in [1], in assay [2] and in [6] were 0.43% [at 19 µM], -17.1% [at 19 µM] and 11% [at 19 µM], respectively. Further, the activity change, negative = inhibition in [7] was -7.22% [at 23.6 µM]. Further, the activity change, negative = cytotoxicity in [3] is -6.25% [at 19 µM]. The activation in [9] was 0.749% [at 19 µM].
In the case of `Nc1nc2c(ncn2CCC(CO)CO)c(=O)[nH]1`, the Potency result in assay [1], in [7], in [8] and in [9] was “inactive” in each case. The compound was called inactive in assay [2], in assay [3] and in [6].
As for `CCC(C(=O)NC(N)=O)c1ccccc1` (stereo unspecified), the Potency result in [1], in [7], in [8] and in assay [9] was “inactive” each time. The compound was classed as inactive in assay [2], in [3] and in assay [6].
On to `CC(=O)OC(C)(C)C`, for which the Potency entry in assay [1], in [7], in [8] and in assay [9] was “inactive” throughout. The result in assay [2], in assay [3] and in assay [6] was inactive.
Regarding `Nc1[nH]c(=O)ncc1F`, the Potency entry in [1], in assay [7], in assay [8] and in assay [9] was “inactive” each time. The compound was classed as inactive in assay [2], in assay [3] and in assay [6].
On to `O=C(O)Cc1cc(I)c(Oc2cc(I)c(O)c(I)c2)c(I)c1`, for which the Potency entry in [1], in assay [4] and in assay [5] was “inactive” each time. The result in [2], in [3] and in assay [6] was inactive.
In the case of `OCc1ccccn1`, the Potency entry in [1], in assay [7], in [8] and in [9] was “inactive” throughout. The outcome in [2], in assay [3] and in [6] was inactive.
For `CCCC(C)CO` (stereo unspecified), the Potency entry in assay [1], in assay [4] and in assay [5] was “inactive” in each case. For the same compound, the compound was classed as inactive in assay [2], in assay [3] and in assay [6].
As to `CCCCCCCCCCCCCCCCCCOCC(O)CO` (stereo unspecified), the Potency entry in [1], in [4] and in assay [5] was “inactive” in each case. Further, the compound was called inactive in assay [2], in assay [3] and in assay [6].
On to `CC(=O)O[C@H](CC(=O)[O-])C[N+](C)(C)C`, for which the Potency result in assay [1], in [7], in assay [8] and in [9] was “inactive” each time. In addition, the result in assay [2], in assay [3] and in [6] was inactive.
